# According to PubChem BioAssay (NCATS):
# Unmarked numbers belong to inactive results. Results filed as inconclusive are left out. The source made the active and inactive calls. Unless noted, the call rests on the fitted dose curve; in most records, active means well fitted curve in the direction sought with a large enough effect; inconclusive means small, poorly fitted or top-dose-only effect, or another doubt; inactive means no such curve, though single readings can be large; an effect the other way counts as inactive or inconclusive.
# Experiments:
# [1] = Cell Viability - LYMP2-013 (AID 970); further: potency means the concentration at half of the fitted maximal effect; nearly all actives have a fitted effect of over 55% in size
# Outline: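 Cytotoxicity is scored as a concentration-dependent drop in intracellular ATP in human lymphoblastoid cells after 24 hr compound exposure at 37 C. ATP is quantified by luciferase luminescence, and AC50 values come from Hill-equation modeling.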
# [2] = Cell Viability - LYMP2-015 (AID 971); further: potency means the concentration at half of the fitted maximal effect; nearly all actives have a fitted effect of over 55% in size
# Outline: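 Cells are seeded at 2500 per well and incubated 5 hr at 37 C. Compounds are added across a concentration series for 24 hr at 37 C. CellTiter-Glo is added, and luminescence is read after 30 min at room temperature.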
# [3] = Cell Viability - LYMP2-017 (AID 972); further: potency means the concentration at half of the fitted maximal effect; nearly all actives have a fitted effect of over 55% in size
# Outline: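 Cytotoxicity is scored as a concentration-dependent drop in cellular ATP in a human lymphoblastoid line after 24 hr treatment at 37 C. Values are AC50s from Hill-equation modelling.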
# [4] = Cell Viability - LYMP2-019 (AID 973); further: potency means the concentration at half of the fitted maximal effect; nearly all actives have a fitted effect of over 55% in size
# Outline: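 Cytotoxicity is scored as a concentration-dependent drop in cellular ATP after cells (2500/well) receive compound for 24 hr at 37 C. Tetraoctylammonium bromide serves as positive control.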
# [5] = Cell Viability - LYMP2-021 (AID 974)
# Outline: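 Loss of cellular ATP, measured with a luciferase-based CellTiter-Glo readout, serves as the toxicity signal in human lymphoblastoid cells treated for 24 hours at 37 C. Potency is reported as AC50 from a standard Hill model.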
# [6] = Cell Viability - LYMP2-023 (AID 975)
# Outline: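 Steps: seed 2500 human lymphoblastoid cells per well, incubate 5 hr at 37 C, add compound for 24 hr at 37 C, add CellTiter-Glo, hold 30 min at room temperature, read luminescence. AC50 derived by Hill modelling.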
# [7] = Cell Viability - LYMP2-025 (AID 976); further: potency means the concentration at half of the fitted maximal effect
# Outline: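 Acute cytotoxicity is scored as a concentration-dependent fall in intracellular ATP, measured by luciferase luminescence, in human lymphoblastoid LYMP2-025 cells exposed to compound for 24 hours at 37 C. AC50 values come from standard Hill fits.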
# [8] = Cell Viability - LYMP2-002 (AID 977);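 further: potency means the concentration at half of the fitted maximal effect; compound exposure lasted 24 h at 37 °C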
# Outline: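 Human lymphoblastoid cells, 2500/well, complete medium; 5 h 37 C settle; compound 24 h 37 C; CellTiter-Glo, 30 min RT; luminescence. Decrease in ATP = cytotoxicity; AC50 via Hill equation.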
# [9] = Cell Viability - LYMP2-007 (AID 979);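 further: potency means the concentration at half of the fitted maximal effect; cells exposed to compound for 24 h before reading; nearly all actives have a fitted effect of over 60% in size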
# Outline: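 Cells are seeded at 2500 per well and rested 5 hr. Compounds are then added over a concentration series for 24 hr at 37 C. CellTiter-Glo is added for 30 min at room temperature before luminescence reading.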
# [10] = Cell Viability - LYMP2-008 (AID 980); further: potency means the concentration at half of the fitted maximal effect; nearly all actives have a fitted effect of over 60% in size
# Outline: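 Cells seeded at 2500/well and rested 5 hr at 37 C; compounds added over a concentration range and incubated 24 hr at 37 C; CellTiter-Glo added, 30 min at room temperature; luminescence read and AC50 fitted with Hill model.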
# [11] = Cell Viability - LYMP2-010 (AID 981)
# Outline: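 Steps: seed 2500 LYMP2-010 cells per well; incubate 5 hr at 37 C; add compound; incubate 24 hr at 37 C; add CellTiter-Glo, wait 30 min at room temperature; read luminescence. Concentration-response fitted to Hill equation for AC50.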
# [12] = Cell Viability - LYMP2-012 (AID 982)
# [13] = Cell Viability - LYMP2-014 (AID 983); further: potency means the concentration at half of the fitted maximal effect; nearly all actives have a fitted effect of over 50% in size
# Outline: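 Cells are plated at 2500/well and left 5 hr at 37 C. Compounds are added across a concentration range and incubated 24 hr at 37 C in complete medium. CellTiter-Glo is added, and luminescence is read after 30 min at room temperature.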
# [14] = Cell Viability - LYMP2-016 (AID 984)
# Outline: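 Cells were seeded at 2500 per well and rested 5 hr before a 24 hr compound exposure at 37 C. Viability was then gauged as cellular ATP by luciferase luminescence, with AC50 values fitted to the Hill equation.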
# [15] = Cell Viability - LYMP2-018 (AID 985); further: potency means the concentration at half of the fitted maximal effect; nearly all actives have a fitted effect of over 50% in size
# Outline: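 Seed 2500 lymphoblastoid cells per well, incubate 5 hr at 37 C, add compound and incubate 24 hr at 37 C, add CellTiter-Glo, wait 30 min at room temperature, then read luminescence.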
# [16] = Cell Viability - LYMP2-020 (AID 986)
# Outline: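 Seed 2500 cells per well and incubate 5 hr at 37 C. Add compounds at a concentration series and incubate 24 hr at 37 C. Add CellTiter-Glo, wait 30 min at RT, read luminescence, and fit a Hill curve for AC50.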
# [17] = Cell Viability - LYMP2-022 (AID 987)
# Outline: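 Cells were seeded at 2500 per well, rested 5 hr at 37 C, and treated with titrated compounds for 24 hr at 37 C. Cellular ATP was then quantified by luciferase luminescence, and AC50 values were derived from Hill-modelled concentration-response curves.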
# [18] = Cell Viability - LYMP2-024 (AID 988); further: potency means the concentration at half of the fitted maximal effect; nearly all actives have a fitted effect of over 60% in size
# Outline: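 qHTS cytotoxicity, human lymphoblastoid line, complete medium; 24 h cpd treatment, 37 C; CellTiter-Glo ATP luminescence readout; tetraoctylammonium bromide positive control; AC50 via Hill fit.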
# [19] = Cell Viability - LYMP2-026 (AID 989); further: potency means the concentration at half of the fitted maximal effect; nearly all actives have a fitted effect of over 50% in size
# Outline: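 Cells are seeded at 2500 per well and held 5 hr at 37 C. Compounds are added in concentration series for 24 hr, then CellTiter-Glo reagent is applied and luminescence read.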
# [20] = Cell Viability - LYMP1-002 - Assay at 24 hr (AID 993); further: potency means the concentration at half of the fitted maximal effect
# Outline: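 Acute toxicity is measured as concentration-dependent loss of cellular ATP in a human lymphoblastoid line (Coriell LYMP1-002) after 24 h treatment in complete medium. ATP is quantified by luciferase luminescence and AC50 derived by Hill modelling.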
# [21] = Cell Viability - LYMP1-002 - Assay at 40 hr (AID 994); further: potency means the concentration at half of the fitted maximal effect; nearly all actives have a fitted effect of over 60% in size
# Outline: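 Cells are plated at 2500 per well and rested 5 hr at 37 C. Compounds are added and incubated 40 hr at 37 C. CellTiter-Glo reagent is added for 30 min at room temperature before luminescence is read.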
# [22] = molecular target: Vitamin D3 receptor (Homo sapiens) (UniProt P11473); test: qHTS assay for small molecule antagonists of vitamin D receptor signaling (AID 588541; calls by dose curve;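 further: receptor activated by calcitriol during compound treatment; series mostly up to about 77 µM; on the % scale 0 is the no-effect control and ±100 the full control effect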)
# Vitamin D3 receptor (Homo sapiens), sequence (P11473 whole entry, looked up): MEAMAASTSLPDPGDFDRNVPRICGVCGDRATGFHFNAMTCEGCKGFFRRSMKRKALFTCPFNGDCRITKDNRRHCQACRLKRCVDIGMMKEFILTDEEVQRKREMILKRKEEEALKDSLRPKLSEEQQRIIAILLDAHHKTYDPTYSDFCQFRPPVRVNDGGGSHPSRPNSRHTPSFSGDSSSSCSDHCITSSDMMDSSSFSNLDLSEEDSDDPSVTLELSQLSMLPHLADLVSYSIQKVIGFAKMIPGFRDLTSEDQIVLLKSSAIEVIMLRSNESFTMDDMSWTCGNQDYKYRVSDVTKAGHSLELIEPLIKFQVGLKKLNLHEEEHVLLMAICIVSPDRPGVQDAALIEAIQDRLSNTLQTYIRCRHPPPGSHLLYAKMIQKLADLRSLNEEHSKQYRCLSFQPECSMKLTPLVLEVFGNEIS
# Outline: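 VDR-UAS-bla HEK293T cells in 2% charcoal-stripped FBS were stimulated with 1-alpha,25-dihydroxyvitamin D3 (3 nM final) plus compound for 16 h at 37 C. The beta-lactamase CCF4 readout was normalized to 50 nM agonist and DMSO, and Hill fits gave IC50.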
# [23] = molecular target: Voltage-gated inwardly rectifying potassium channel KCNH2 (Homo sapiens) (UniProt Q12809); test: qHTS Assay for Small Molecule Inhibitors of the Human hERG Channel Activity (AID 588834);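 further: potency means the concentration at half of the fitted maximal effect; lower thallium flux fluorescence means stronger hERG block; nearly all actives have a fitted effect of over 50% in size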
# Voltage-gated inwardly rectifying potassium channel KCNH2 (Homo sapiens), sequence (Q12809 whole entry, looked up): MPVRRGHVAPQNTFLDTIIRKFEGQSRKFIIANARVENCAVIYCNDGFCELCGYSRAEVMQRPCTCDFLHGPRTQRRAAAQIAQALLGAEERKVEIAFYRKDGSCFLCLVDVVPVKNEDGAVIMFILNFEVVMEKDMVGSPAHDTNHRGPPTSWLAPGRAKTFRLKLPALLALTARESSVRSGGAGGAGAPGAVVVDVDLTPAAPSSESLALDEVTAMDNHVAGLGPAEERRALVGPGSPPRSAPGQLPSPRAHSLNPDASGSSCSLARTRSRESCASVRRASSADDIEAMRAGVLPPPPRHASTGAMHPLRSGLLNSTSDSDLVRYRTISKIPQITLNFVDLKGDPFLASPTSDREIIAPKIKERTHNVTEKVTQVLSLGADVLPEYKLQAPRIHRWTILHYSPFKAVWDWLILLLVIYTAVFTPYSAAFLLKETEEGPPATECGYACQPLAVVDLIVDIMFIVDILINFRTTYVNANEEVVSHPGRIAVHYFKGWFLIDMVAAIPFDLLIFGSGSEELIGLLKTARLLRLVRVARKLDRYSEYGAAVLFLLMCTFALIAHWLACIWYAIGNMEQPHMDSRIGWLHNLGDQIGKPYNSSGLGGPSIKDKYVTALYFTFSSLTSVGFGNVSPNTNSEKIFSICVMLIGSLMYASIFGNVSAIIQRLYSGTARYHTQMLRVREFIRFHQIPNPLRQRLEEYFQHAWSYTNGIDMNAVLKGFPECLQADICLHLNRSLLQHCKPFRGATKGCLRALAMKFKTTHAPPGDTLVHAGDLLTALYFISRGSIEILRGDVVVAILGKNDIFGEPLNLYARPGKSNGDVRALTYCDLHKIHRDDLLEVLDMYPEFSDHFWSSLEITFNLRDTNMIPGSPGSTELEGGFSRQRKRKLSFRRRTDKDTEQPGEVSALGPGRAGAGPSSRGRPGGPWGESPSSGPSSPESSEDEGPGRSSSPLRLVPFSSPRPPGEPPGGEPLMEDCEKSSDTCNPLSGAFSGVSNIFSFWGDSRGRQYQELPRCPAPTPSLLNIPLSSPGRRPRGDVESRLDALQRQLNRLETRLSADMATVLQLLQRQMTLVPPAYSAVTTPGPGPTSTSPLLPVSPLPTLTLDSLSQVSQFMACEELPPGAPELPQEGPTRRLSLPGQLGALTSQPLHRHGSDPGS
# Outline: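 Step 1: BacMam hERG transduction of U2OS, 4 hrs RT. Step 2: overnight 37 °C, plate 2000 cells/well, 4 hr. Step 3: FluxOR load, compound 10 min, stimulate, read fluorescence.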
# [24] = qHTS assay for small molecule agonists of the antioxidant response element (ARE) signaling pathway (AID 651741; active means well fitted activation curve with a large enough effect in the signal ratio; the % refers to the signal ratio; further: potency means the concentration at half of the fitted maximal effect)
# Outline: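 Stably integrated ARE-beta-lactamase reporter HepG2 cells; 16 h compound incubation, 37 C; LiveBLAzer FRET substrate 2 h at room temperature; fluorescence intensity.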
# [25] = qHTS assay for small molecule disruptors of the mitochondrial membrane potential - 1 hr assay (AID 651754; calls by dose curve; further: potency means the concentration at half of the fitted maximal effect; nearly all actives have a fitted effect of over 35% in size)
# Outline: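 Loss of mitochondrial potential shifts the cationic dye from red mitochondrial aggregates to green cytoplasmic monomers. Cells (HepG2) are treated with compound for 1 hr before a 30 min dye incubation at 37C.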
# [26] = qHTS assay for small molecule disruptors of the mitochondrial membrane potential - 5 hr assay (AID 651755; calls by dose curve; further: potency means the concentration at half of the fitted maximal effect; nearly all actives have a fitted effect of over 40% in size)
# Outline: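 Read-out: ratiometric Mito-MPS fluorescence, green monomer (ex 490/em 535) vs red mitochondrial aggregate (ex 540/em 590). HepG2 cells treated 5 hr at 37C before 30 min dye loading.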
# [27] = molecular target: Tumor necrosis factor (Homo sapiens) (UniProt P01375); test: qHTS assay to identify small molecules that stimulate Tumor Necrosis Factor-alpha (TNF-alpha) secretion (AID 651757; active means well fitted curve in the direction sought with a large enough effect in the signal ratio; the % refers to the signal ratio; further: 0% is about no effect)
# Tumor necrosis factor (Homo sapiens), sequence (P01375 whole entry, looked up): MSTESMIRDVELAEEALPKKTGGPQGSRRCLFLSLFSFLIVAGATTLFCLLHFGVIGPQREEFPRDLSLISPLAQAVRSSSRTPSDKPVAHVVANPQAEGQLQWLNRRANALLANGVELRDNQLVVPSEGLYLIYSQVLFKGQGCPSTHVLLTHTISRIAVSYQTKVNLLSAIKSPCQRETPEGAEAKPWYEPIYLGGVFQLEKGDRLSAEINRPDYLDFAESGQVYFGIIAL
# Outline: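 Human monocytic THP-1 cells are plated, treated with compound and held at 37 C for 17 hrs. Labeled anti-TNF-alpha antibody mixture is then added; after 3 hr at room temperature, TR-FRET signal reports secreted TNF-alpha.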
# [28] = qHTS assay for environmental chemicals that activate the Aryl hydrocarbon Receptor (AhR) signaling pathway (AID 651777); conditions: 1A2-DRE human hepatoma cells, luciferase, 24 h; activation: active compounds read high; further: % of control where 0% means no effect; nearly all actives have a fitted effect of over 15% in size
# Outline: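 1A2-DRE human hepatoma reporter line; 1,200 cells/well; cmpd or DMSO 24 h, 37 C/5% CO2; One-Glo 30 min RT; luciferase lum.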
# [29] = molecular target: Peroxisome proliferator-activated receptor alpha (Homo sapiens) (UniProt Q07869); test: qHTS assay for small molecule agonists of the peroxisome proliferator-activated receptor alpha (PPARalpha) signaling pathway (AID 651778); conditions: PathHunter PPARalpha complementation, chemiluminescence, 6 h; max response: active compounds read high; further: % of control where 0% means no effect
# Peroxisome proliferator-activated receptor alpha (Homo sapiens), sequence (Q07869 whole entry, looked up, the tested form may be a part): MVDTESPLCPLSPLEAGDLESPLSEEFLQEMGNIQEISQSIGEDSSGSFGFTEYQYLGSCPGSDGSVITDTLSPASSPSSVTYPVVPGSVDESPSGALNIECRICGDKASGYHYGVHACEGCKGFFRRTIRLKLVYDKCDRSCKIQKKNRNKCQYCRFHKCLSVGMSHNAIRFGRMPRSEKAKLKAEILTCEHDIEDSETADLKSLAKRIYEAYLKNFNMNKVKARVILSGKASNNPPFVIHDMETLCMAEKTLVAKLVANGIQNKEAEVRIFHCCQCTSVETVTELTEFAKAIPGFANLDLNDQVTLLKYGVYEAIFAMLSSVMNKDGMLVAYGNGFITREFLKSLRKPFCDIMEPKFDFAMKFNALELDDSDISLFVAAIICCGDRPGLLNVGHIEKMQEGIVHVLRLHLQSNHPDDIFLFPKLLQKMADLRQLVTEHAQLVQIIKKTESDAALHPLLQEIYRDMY
# Outline: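 Enzyme-fragment complementation assay in which ligand-bound PPARalpha translocates and forms an active enzyme that generates chemiluminescence. Cells were plated overnight, exposed to compound for 6 hr at 37 C, and then given detection reagent for 60 min at room temperature.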
# [30] = molecular target: Nuclear receptor ROR-gamma (Homo sapiens) (UniProt P51449); test: qHTS assay for small molecule antagonists of the retinoid-related orphan receptor gamma (ROR-gamma) signaling pathway (AID 651802)
# Nuclear receptor ROR-gamma (Homo sapiens), sequence (P51449 whole entry, looked up): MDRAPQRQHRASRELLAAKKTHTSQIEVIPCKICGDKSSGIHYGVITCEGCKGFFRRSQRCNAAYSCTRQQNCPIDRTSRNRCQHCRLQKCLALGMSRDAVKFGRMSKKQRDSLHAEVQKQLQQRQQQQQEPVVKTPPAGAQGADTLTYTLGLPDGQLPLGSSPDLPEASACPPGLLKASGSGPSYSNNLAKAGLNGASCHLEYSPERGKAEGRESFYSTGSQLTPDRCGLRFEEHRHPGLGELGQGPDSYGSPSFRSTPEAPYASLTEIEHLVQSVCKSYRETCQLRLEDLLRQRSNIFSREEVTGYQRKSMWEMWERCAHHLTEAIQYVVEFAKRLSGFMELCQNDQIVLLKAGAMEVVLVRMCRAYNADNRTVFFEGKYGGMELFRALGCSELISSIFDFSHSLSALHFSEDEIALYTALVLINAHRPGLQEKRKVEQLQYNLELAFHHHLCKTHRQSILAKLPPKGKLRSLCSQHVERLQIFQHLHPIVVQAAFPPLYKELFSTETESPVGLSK
# Outline: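 Steps: cells dispensed; compound or DMSO transferred by pin tool; doxycycline added to induce the ROR response element-driven luciferase; plates held 16hr at 37C; ONE-Glo added and luminescence measured.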
# [31] = qHTS assay for small molecule agonists of the antioxidant response element (ARE) signaling pathway measured by Nrf2-dependant transcriptional activity (AID 720636; active means well fitted curve in the direction sought with a large enough effect in the repeat runs; an effect the other way counts as inactive or inconclusive;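 further: HepG2 cells with an ARE-driven luciferase reporter; % of control where 0% means no effect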)
# Outline: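 Cells: ARE-luc HepG2 with Nrf2-responsive luciferase. Medium contained 1% dialyzed FBS. Compound exposure lasted 16 hr at 37 C and 5% CO2, followed by ONE-Glo luciferase detection.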
# [32] = qHTS assay for small molecule antagonists of the retinoid-related orphan receptor gamma (ROR-gamma) signaling pathway - cell viability counter screen (AID 720652; active means well fitted curve in the direction sought with a large enough effect in the repeat runs; an effect the other way counts as inactive or inconclusive;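 further: potency means the concentration at half of the fitted maximal effect; compound exposure lasted 16 hr before ATP read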)
# Outline: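 Steps: seed CHO cells bearing TET-inducible ROR and ROR response element-luciferase; rest 5 hr at 37 C; add compound, then doxycycline; incubate 16 hr; add CellTiter-Glo and read luminescence as ATP-based viability.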
# [33] = qHTS assay for small molecule agonists of the antioxidant response element (ARE) signaling pathway measured by Nrf2-dependant transcriptional activity - cell viability counter screen (AID 720653; active means well fitted curve in the direction sought with a large enough effect in the repeat runs; an effect the other way counts as inactive or inconclusive; further: potency means the concentration at half of the fitted maximal effect); conditions: ARE-bla HepG2 viability, CellTiter-Glo ATP luminescence, 16 h; max response: active compounds read low
# Outline: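 ARE-bla HepG2 cells treated with compounds for 16 h at 37C; this counter screen measures viability as intracellular ATP by CellTiter-Glo luminescence after 30 min at room temperature.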
# [34] = qHTS assay for cell viability of HEK293 cells (AID 743288); conditions: ATP luminescence (CellTiter-Glo), 18 h; max response: active compounds read low
# Outline: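 Viable-cell counts were inferred from luciferase-based ATP content in HEK293 cells seeded at 2,000/well, pre-incubated ≥5 h, then dosed with DMSO-solubilised compounds for 18 h at 37 C.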
# [35] = qHTS assay for cell viability of the p53RE-bla HCT-116 cell line (AID 743292)
# Outline: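 HCT-116 p53RE-bla cells seeded 4,000/well; 5 h at 37 C; compound (DMSO) added; 16 h at 37 C; CellTiter-Glo added, 30 min RT; luminescence read.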
smiles,measurement,setting,value
CCCCCCCC[N+](CCCCCCCC)(CCCCCCCC)CCCCCCCC,Potency,[1],7.94 µM (active)
same,Potency,[2],7.94 µM (active)
same,Potency,[3],7.94 µM (active)
same,Potency,[4],7.94 µM (active)
same,Potency,[5],7.94 µM (active)
same,Potency,[6],7.94 µM (active)
same,Potency,[7],12.6 µM (active)
same,Potency,[8],7.94 µM (active)
same,Potency,[9],2.51 µM (active)
same,Potency,[10],3.98 µM (active)
same,Potency,[11],3.16 µM (active)
same,Potency,[12],3.98 µM (active)
same,Potency,[13],6.31 µM (active)
same,Potency,[14],5.01 µM (active)
same,Potency,[15],5.01 µM (active)
same,Potency,[16],5.01 µM (active)
same,Potency,[17],3.16 µM (active)
same,Potency,[18],3.98 µM (active)
same,Potency,[19],7.94 µM (active)
same,Potency,[20],3.16 µM (active)
same,Potency,[21],3.98 µM (active)
same,Potency,[22],inactive
same,Potency,[23],0.355 µM (active)
same,Potency,[24],8.41 µM (active)
same,Potency,[25],3.35 µM (active)
same,Potency,[26],2.66 µM (active)
same,outcome,[27],inactive
same,activation,[28],-8.33%
same,max response,[29],6.05%
same,Potency,[30],1.5 µM (active)
same,Potency,[31],inactive
same,Potency,[32],9.44 µM (active)
same,Potency,[33],28.2 µM (active)
same,Potency,[34],28.2 µM (active)
same,Potency,[35],44.7 µM (active)
